Some targets named below: RELARELA (p65 homodimer) (Homo sapiens, UniProt Q04206 1-307); p50p50 homodimer (Homo sapiens, UniProt P19838 7-356); RELB subunit;p50 subunit (Homo sapiens;Homo sapiens, UniProt Q01201;P19838 120-401;7-356).
Assay in all cases: protein binding microarray; high values mean tight binding
Details in all cases: dsDNA, one strand shown

A further test addresses T1, p52p52 homodimer (Homo sapiens, UniProt Q00653 4-332).
T1 sequence: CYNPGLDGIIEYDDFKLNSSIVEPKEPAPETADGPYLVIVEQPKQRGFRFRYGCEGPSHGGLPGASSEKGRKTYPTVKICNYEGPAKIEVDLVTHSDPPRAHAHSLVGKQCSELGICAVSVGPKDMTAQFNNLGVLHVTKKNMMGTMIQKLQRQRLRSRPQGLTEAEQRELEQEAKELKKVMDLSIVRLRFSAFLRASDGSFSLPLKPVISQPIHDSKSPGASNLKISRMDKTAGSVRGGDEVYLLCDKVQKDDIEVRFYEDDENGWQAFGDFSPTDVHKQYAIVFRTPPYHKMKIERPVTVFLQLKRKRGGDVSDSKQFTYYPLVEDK

Test [1] has as its target RELA (p65) subunit of heterodimer;p50 subunit (Homo sapiens;Homo sapiens, UniProt Q04206;P19838 1-307;7-356).
Test [2] deals with RELA (p65) subunit of heterodimer;p52 subunit (Homo sapiens;Homo sapiens, UniProt Q04206;Q00653 1-307;4-332).
The target of a further test is T2, RELB subunit;p52 subunit (Homo sapiens;Homo sapiens, UniProt Q01201;Q00653 120-401;4-332).
T2 sequence 1: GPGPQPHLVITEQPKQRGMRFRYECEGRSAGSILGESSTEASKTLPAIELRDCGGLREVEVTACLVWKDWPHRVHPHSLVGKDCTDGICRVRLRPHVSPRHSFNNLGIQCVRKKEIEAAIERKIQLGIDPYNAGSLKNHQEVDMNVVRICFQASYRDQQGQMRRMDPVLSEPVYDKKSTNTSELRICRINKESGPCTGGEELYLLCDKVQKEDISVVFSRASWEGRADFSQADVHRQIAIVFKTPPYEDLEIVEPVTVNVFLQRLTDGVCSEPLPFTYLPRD
T2 sequence 2: T1 sequence

For test [3], the target named is C-Rel subunit;p50 subunit (Homo sapiens;Homo sapiens, UniProt Q04864;P19838 1-285;7-356).
The target of test [4] is T3, C-Rel subunit;p52 subunit (Homo sapiens;Homo sapiens, UniProt Q04864;Q00653 1-285;4-332).
T3 sequence 1: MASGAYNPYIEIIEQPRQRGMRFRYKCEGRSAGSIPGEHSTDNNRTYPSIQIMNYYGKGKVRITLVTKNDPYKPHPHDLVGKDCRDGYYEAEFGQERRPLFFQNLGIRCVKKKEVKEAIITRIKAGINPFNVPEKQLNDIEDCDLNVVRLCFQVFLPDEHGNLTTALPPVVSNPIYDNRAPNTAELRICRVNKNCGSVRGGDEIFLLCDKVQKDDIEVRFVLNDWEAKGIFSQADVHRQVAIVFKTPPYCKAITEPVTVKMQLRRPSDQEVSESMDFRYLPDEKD
T3 sequence 2: T1 sequence

Drawing on PMC3218832, this text covers binding signal for 15 sequences.

RELARELA (p65 homodimer), sequence (Q04206 1-307): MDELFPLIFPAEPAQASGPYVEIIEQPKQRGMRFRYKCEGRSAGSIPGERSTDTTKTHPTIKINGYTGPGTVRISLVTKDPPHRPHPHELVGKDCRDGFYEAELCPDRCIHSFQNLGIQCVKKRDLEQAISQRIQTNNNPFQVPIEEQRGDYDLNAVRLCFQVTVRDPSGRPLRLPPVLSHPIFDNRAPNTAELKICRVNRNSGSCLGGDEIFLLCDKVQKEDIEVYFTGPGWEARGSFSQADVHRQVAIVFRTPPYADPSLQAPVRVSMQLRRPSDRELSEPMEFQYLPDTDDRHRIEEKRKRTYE
RELA (p65) subunit of heterodimer;p50 subunit, sequence (Q04206 1-307, chain 1 of 2): as the sequence (Q04206 1-307) above
RELA (p65) subunit of heterodimer;p50 subunit, sequence (P19838 7-356, chain 2 of 2): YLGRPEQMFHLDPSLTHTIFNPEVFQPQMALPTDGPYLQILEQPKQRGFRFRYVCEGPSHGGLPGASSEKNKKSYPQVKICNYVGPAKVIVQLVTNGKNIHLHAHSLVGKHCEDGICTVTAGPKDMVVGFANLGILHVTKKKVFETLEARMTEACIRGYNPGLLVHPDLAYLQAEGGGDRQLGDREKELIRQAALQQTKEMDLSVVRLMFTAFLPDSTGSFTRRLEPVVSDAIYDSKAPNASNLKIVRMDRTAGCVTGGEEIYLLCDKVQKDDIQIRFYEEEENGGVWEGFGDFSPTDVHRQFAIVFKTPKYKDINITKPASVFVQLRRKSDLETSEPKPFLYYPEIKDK
p50p50 homodimer, sequence (P19838 7-356): as the sequence (P19838 7-356, chain 2 of 2) above

In the case of CGAGTTTCCCT, the binding signal in the test with RELARELA (p65 homodimer) worked out at 1.14 z-score; with p50p50 homodimer, 1.12 z-score; with p52p52 homodimer, 1.17 z-score; in [1], 1.16 z-score; in test [2], 1.16 z-score; in the test with RELB subunit;p50 subunit, 1.04 z-score. Besides, the binding signal came to 1.42 z-score with RELB subunit;p52 subunit, 1.07 z-score in test [3] and 0.975 z-score in test [4].

Turning to GGAGTGACCCC, the binding signal is -0.389 z-score with RELARELA (p65 homodimer); -0.505 z-score with p50p50 homodimer; -0.461 z-score in the test with p52p52 homodimer; -0.353 z-score in test [1]; -0.178 z-score in test [2]; -0.399 z-score with RELB subunit;p50 subunit. Besides, the binding signal with RELB subunit;p52 subunit was -0.304 z-score; in test [3], -0.367 z-score; in test [4] it was -0.254 z-score.

Take AAGGTGTCCCT: the binding signal is -0.0449 z-score in the test with RELARELA (p65 homodimer); 0.811 z-score in the test with p50p50 homodimer; 0.895 z-score with p52p52 homodimer; 0.784 z-score in [1]; 0.967 z-score in test [2]; 1.01 z-score with RELB subunit;p50 subunit. Also, the figures for the binding signal (with RELB subunit;p52 subunit; in test [3]; in test [4]) were 1.5 z-score, 0.63 z-score and 0.562 z-score, respectively.

For the sequence CGGGGTCTCCT, the binding signal in the test with RELARELA (p65 homodimer) is -0.0145 z-score; with p50p50 homodimer it was 0.0717 z-score; with p52p52 homodimer, 0.00961 z-score; in test [1] it was -0.308 z-score; in test [2], -0.191 z-score; in the test with RELB subunit;p50 subunit, -0.332 z-score. Also, the binding signal with RELB subunit;p52 subunit is -0.207 z-score; in test [3], -0.336 z-score; in [4], 0.0688 z-score.

Regarding AGATTATCCCT, the binding signal with RELARELA (p65 homodimer) was 0.0615 z-score; with p50p50 homodimer, 0.543 z-score; with p52p52 homodimer, 0.486 z-score; in [1], 0.262 z-score; in test [2], 0.522 z-score; with RELB subunit;p50 subunit, 0.325 z-score. Also, the values for the binding signal (in the test with RELB subunit;p52 subunit; in [3]; in test [4]) were 0.392 z-score, 0.0293 z-score and 0.0511 z-score, respectively.

With AAATTGGCCCC, the binding signal was -0.344 z-score with RELARELA (p65 homodimer); 0.122 z-score in the test with p50p50 homodimer; -0.144 z-score with p52p52 homodimer; 0.118 z-score in test [1]; -0.121 z-score in test [2]; 0.375 z-score in the test with RELB subunit;p50 subunit. The binding signal with RELB subunit;p52 subunit was 0.258 z-score; in [3], 0.04 z-score; in test [4] it was -0.0339 z-score.

Take GAAGGCTCCCT: the binding signal with RELARELA (p65 homodimer) was -0.795 z-score; with p50p50 homodimer, -1.03 z-score; with p52p52 homodimer, -0.473 z-score; in test [1] it was -0.74 z-score; in test [2], -0.784 z-score; in the test with RELB subunit;p50 subunit, -0.594 z-score. Further, the binding signal with RELB subunit;p52 subunit was -0.67 z-score; in test [3], -1.02 z-score; in [4], -0.773 z-score.

With AGGATACCCCC, the binding signal with RELARELA (p65 homodimer) was determined as 0.417 z-score; with p50p50 homodimer, 1.14 z-score; in the test with p52p52 homodimer, 0.992 z-score; in test [1], 1.34 z-score; in test [2], 1.29 z-score; with RELB subunit;p50 subunit it was 1.01 z-score. The binding signal with RELB subunit;p52 subunit amounted to 1.54 z-score; in test [3] it was 0.882 z-score; in test [4], 1.24 z-score.

Turning to GGAGAAGTCCT, the binding signal is 0.391 z-score in the test with RELARELA (p65 homodimer); -0.831 z-score with p50p50 homodimer; -0.506 z-score with p52p52 homodimer; -0.525 z-score in test [1]; -0.585 z-score in test [2]; -0.798 z-score in the test with RELB subunit;p50 subunit. Also, the binding signal is -0.864 z-score in the test with RELB subunit;p52 subunit, -0.433 z-score in [3] and -0.307 z-score in [4].

Turning to AAATGCTTCCC, the binding signal with RELARELA (p65 homodimer) was 0.511 z-score; with p50p50 homodimer, -0.412 z-score; with p52p52 homodimer, -0.425 z-score; in [1], -0.0858 z-score; in test [2], -0.314 z-score; with RELB subunit;p50 subunit, -0.27 z-score. Besides, the binding signal was -0.535 z-score in the test with RELB subunit;p52 subunit, 0.16 z-score in [3] and -0.384 z-score in test [4].

For AAAGGGATCCC, the binding signal is 0.0658 z-score with RELARELA (p65 homodimer); -0.302 z-score with p50p50 homodimer; 0.0251 z-score in the test with p52p52 homodimer; -0.128 z-score in test [1]; -0.268 z-score in [2]; -0.184 z-score in the test with RELB subunit;p50 subunit. In addition, the binding signal with RELB subunit;p52 subunit was -0.115 z-score; in test [3] it was -0.213 z-score; in [4] it was -0.202 z-score.

As to CAGAAGTCCCT, the binding signal with RELARELA (p65 homodimer) was determined as 0.471 z-score; in the test with p50p50 homodimer, 1.51 z-score; with p52p52 homodimer, 1.62 z-score; in test [1], 1.88 z-score; in test [2], 1.35 z-score; with RELB subunit;p50 subunit it was 2.02 z-score. The binding signal worked out at 1.86 z-score in the test with RELB subunit;p52 subunit, 1.39 z-score in test [3] and 0.987 z-score in [4].

With GGGATTCTCCC, the binding signal in the test with RELARELA (p65 homodimer) came to 2.28 z-score; with p50p50 homodimer, 0.737 z-score; with p52p52 homodimer, 2.84 z-score; in test [1], 1.59 z-score; in test [2] it was 2.15 z-score; with RELB subunit;p50 subunit it was 2.01 z-score. The binding signal with RELB subunit;p52 subunit turned out to be 1.67 z-score; in test [3], 1.41 z-score; in test [4], 2 z-score.

AAAGTCGTCCT: the binding signal is -0.192 z-score with RELARELA (p65 homodimer); -1.25 z-score with p50p50 homodimer; -0.599 z-score in the test with p52p52 homodimer; -1.25 z-score in test [1]; -0.839 z-score in [2]; -0.89 z-score with RELB subunit;p50 subunit. For the same sequence, the binding signal is -0.666 z-score in the test with RELB subunit;p52 subunit, -1.18 z-score in test [3] and -0.704 z-score in test [4].

In the case of CGAGGGTTCCC, the binding signal was -0.124 z-score with RELARELA (p65 homodimer); -0.573 z-score with p50p50 homodimer; -0.304 z-score in the test with p52p52 homodimer; -0.206 z-score in test [1]; -0.377 z-score in test [2]; -0.397 z-score with RELB subunit;p50 subunit. The binding signal in the test with RELB subunit;p52 subunit is -0.335 z-score; in test [3], -0.0483 z-score; in test [4], -0.0728 z-score.
